The full ranking holds about 39,000 sequences; the median of “fluorescence intensity (a.u.)” is about 4,300, and the highest 2% start at about 39,000. The list comes from a sample in which the highest values are over-represented; it also holds similar and randomly drawn sequences.

This assay concerns the target T1, OsSMF1 (Oryza sativa, UniProt Q6ZLB0 1-436).
T1 sequence: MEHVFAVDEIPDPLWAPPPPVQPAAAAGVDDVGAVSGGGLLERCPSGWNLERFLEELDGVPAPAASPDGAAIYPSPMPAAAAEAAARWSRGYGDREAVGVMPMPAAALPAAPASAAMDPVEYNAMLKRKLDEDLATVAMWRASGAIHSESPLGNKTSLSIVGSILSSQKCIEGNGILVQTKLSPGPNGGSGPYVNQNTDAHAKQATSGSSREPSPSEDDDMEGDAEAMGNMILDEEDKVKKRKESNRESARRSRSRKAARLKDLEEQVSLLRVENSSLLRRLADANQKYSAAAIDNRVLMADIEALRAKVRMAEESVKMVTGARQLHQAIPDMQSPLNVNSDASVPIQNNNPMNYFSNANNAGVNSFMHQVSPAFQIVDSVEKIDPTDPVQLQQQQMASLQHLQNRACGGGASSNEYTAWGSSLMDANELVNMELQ
In words: protein-binding microarray (RPBM); PBS, 2% BSA, 51.3 ng/ul salmon testes DNA, 50 uM zinc acetate, 200 nM TF, 25 C, 1 h; high values mean tight binding. The settings on record: protein: recombinant; tags: N-terminal polyhistidine and DsRed monomer fusion (pET32a); chain copies: 2; label: CyDye5-dUTP incorporated in the synthesized complementary strand; 3' TTTTT single-stranded linker to array surface; dsDNA, one strand shown. The essentials:
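In PBS with 2% BSA, salmon testes DNA and 50 µM zinc acetate, 200 nM protein was incubated on a custom Agilent array at 25 °C for 1 h and then washed off. The array had been made double-stranded by primer extension with Cy5-dUTP and blocked with 2% BSA. The proteins were transcription factors fused N-terminally to polyhistidine and DsRed, expressed in E. coli BL21-CodonPlus and purified on Ni–NTA. The binding signal is per-feature fluorescence intensity (arbitrary units) from an Axon 4000B scanner.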
As to “GCTGTTGGTTGGTGCCACATCCCACGCTGCCATGCCATGCCGGAGTCACCTAGTGCAG”, the binding signal was 4910 fluorescence intensity (a.u.).
The figure for “AGGCTCCCCTGAGTCGTGACGTGCACTCGAAAGTCGAAAGCGGAGTCACCTAGTGCAG” is 41100 fluorescence intensity (a.u.); for “TTTAGAATACTGCTCATACGTCAGTAACAAAGTCACACGACGGAGTCACCTAGTGCAG” it is 3880 fluorescence intensity (a.u.).
In the case of “CGCCGCCGCCGTCGCTGCCGCCGCCGCCGCCGCCTAGGGTCGGAGTCACCTAGTGCAG” it was 29300 fluorescence intensity (a.u.); in that of “CCTAATTAATCCATAATTATCAAAAGTTTACTGTAGCATCCGGAGTCACCTAGTGCAG”, 27800 fluorescence intensity (a.u.).
The figure for “ACTTAATAAAATCAAACGTCACAGTTCCGTACTTTTCAGTCGGAGTCACCTAGTGCAG” is 35900 fluorescence intensity (a.u.); for “ACAGCAAACAAACGTAACACCTTAACACGTCATGCAGTTTCGGAGTCACCTAGTGCAG” it is 15100 fluorescence intensity (a.u.).
“CGGCAGCCACCTCCCCACTCCATCCTCTCGTCCCCTTTTACGGAGTCACCTAGTGCAG”: the binding signal is 3870 fluorescence intensity (a.u.).
The figure for “CCACCACGTACAGTGCTTTCCTAGGCAGAAGCCCACTATCCGGAGTCACCTAGTGCAG” is 3490 fluorescence intensity (a.u.).
In the case of “ATTTGGGATGTCTTTATCTCATCCAATTAATCCACGGATACGGAGTCACCTAGTGCAG” it was 49200 fluorescence intensity (a.u.); in that of “CATGCGATACTACCCCAACGGCCTCGACGACGGCTGCGCCCGGAGTCACCTAGTGCAG”, 26900 fluorescence intensity (a.u.); in that of “TTTAGATGGCGGTTTTGGCTGACGTGGCACATATGTGGCTCGGAGTCACCTAGTGCAG”, 33100 fluorescence intensity (a.u.).
In the case of “CGTGTCATTGTCCAAAATGTCAAAGAAATATGGAACCGGACGGAGTCACCTAGTGCAG” it was 15200 fluorescence intensity (a.u.); in that of “CGACAGCGGAACGTGAGCTCTGGGGCGACGACGGCGGCAACGGAGTCACCTAGTGCAG”, 46800 fluorescence intensity (a.u.); in that of “TATCAAATTATAGCGCAATTAGGCTCAAAAGATTCAGATTCGGAGTCACCTAGTGCAG”, 26600 fluorescence intensity (a.u.).
Regarding “TGGGCCGTGATTGAGGCCTATATATACGTGGCCTGACAAACGGAGTCACCTAGTGCAG”, the binding signal is 4000 fluorescence intensity (a.u.).
The figure for “ATGTTTGTGAAGTGACATATCACATATTGATCTATCATACCGGAGTCACCTAGTGCAG” is 5200 fluorescence intensity (a.u.); for “TCCCCGTCTTTTCCTTCCGCCTCACCAACCTCGTCTCGTCCGGAGTCACCTAGTGCAG” it is 3330 fluorescence intensity (a.u.).
On to “GCGCTTGCGCCTGACCGCCGCGTGACGACATGTTGTCACCCGGAGTCACCTAGTGCAG”, for which the binding signal was 6800 fluorescence intensity (a.u.).
Regarding “CGCCGCCTGCCCCTGCGCCTGCAGCCTCTGCGCCTCCTGCCGGAGTCACCTAGTGCAG”, the binding signal was 3560 fluorescence intensity (a.u.).
In the case of “ACAGGGGCAGGGGTCATGTGGTGGAGGTAATCAATTAATCCGGAGTCACCTAGTGCAG”, the binding signal was 3660 fluorescence intensity (a.u.).
Consider “GATGATGATGATGATGATGATGAGAAGGTGGTGCCGCCGCCGGAGTCACCTAGTGCAG”, for which the binding signal is 4280 fluorescence intensity (a.u.).
Consider “AGTAGAGAGATCTTGACAAAGTCATCGGTGATGAAGTCGACGGAGTCACCTAGTGCAG”, for which the binding signal was 3570 fluorescence intensity (a.u.).
Turning to “GCAGAGTTCAGAATTTGTTCAGTTTAGGTGCTTCTGTAATCGGAGTCACCTAGTGCAG”, the binding signal is 55600 fluorescence intensity (a.u.).
Consider “TCCGTTCTGTTTATGAATAACGGTCGAAAACGTAATAACCCGGAGTCACCTAGTGCAG”, for which the binding signal is 46300 fluorescence intensity (a.u.).
In the case of “CGCTCCGTCAGCCACGTAGACGCTACGTCGGCCAAAACCGCGGAGTCACCTAGTGCAG” it was 14900 fluorescence intensity (a.u.); in that of “CTAGATTTATTAATATCGATATGAATGTGGAAAATGCTAGCGGAGTCACCTAGTGCAG”, 18100 fluorescence intensity (a.u.).
The figure for “GTGTGCTCTTGCATACATACTTGGGCTTATCTAGCTGCGTCGGAGTCACCTAGTGCAG” is 5510 fluorescence intensity (a.u.); for “GCCCACGCTCACCGACTCCATCGACGTCACGCTCACCGCCCGGAGTCACCTAGTGCAG” it is 5090 fluorescence intensity (a.u.).
In the case of “TACTTTCGTTTGCAAATATGCGGAATGATGGGGCTGTTTCCGGAGTCACCTAGTGCAG” it was 3700 fluorescence intensity (a.u.); in that of “GCAGCTGAAGTGGACCTGTCAGCAAGTAAAGCCAAGAGGCCGGAGTCACCTAGTGCAG”, 3470 fluorescence intensity (a.u.); in that of “ACTGCCGGTTCAACTGCTCCACGGCTCCACTCCACGCATCCGGAGTCACCTAGTGCAG”, 43300 fluorescence intensity (a.u.).
As for “GAGGGTTCTTGATGCGTGACCTGATGCGGGAGGCGTATTGCGGAGTCACCTAGTGCAG”, the binding signal is 39200 fluorescence intensity (a.u.).
On to “TGCATAAGGATAATCCGGTCGTCAGCAAACAATGCATTCACGGAGTCACCTAGTGCAG”, for which the binding signal is 3450 fluorescence intensity (a.u.).
The figure for “CCATGTTCCCAACCCCTCTCCCTCATTTTCCACGCGTATGCGGAGTCACCTAGTGCAG” is 3650 fluorescence intensity (a.u.); for “CAAATGCCACCTAAGCGCCACGTCAACCCCATAGACTAGGCGGAGTCACCTAGTGCAG” it is 34200 fluorescence intensity (a.u.).
In the case of “GAATTTACTTTAGCGGAGATTGAGCACTTTGTGGACCCAGCGGAGTCACCTAGTGCAG”, the binding signal is 52400 fluorescence intensity (a.u.).
Take “ACTAATTGTGGCCATGTTCATCGTGCAGTTCCTTGGATCTCGGAGTCACCTAGTGCAG”: the binding signal is 17300 fluorescence intensity (a.u.).
The figure for “TTTCTCGGAATTTCTGGAAATTTTCTTGGAATTAGTAGAACGGAGTCACCTAGTGCAG” is 65500 fluorescence intensity (a.u.); for “CCAATTTCCGACTTCATGAGATTTATGTCTTTGTGGTCAGCGGAGTCACCTAGTGCAG” it is 3210 fluorescence intensity (a.u.).
With “GGGCCCAGCAGGTTCCTAGTAGACTTCGTCGTAGTGGGACCGGAGTCACCTAGTGCAG”, the binding signal was 8310 fluorescence intensity (a.u.).
Regarding “GCTGCTGCACCACGTCCTTCCTCTTCCTCGCCCCACCACCCGGAGTCACCTAGTGCAG”, the binding signal is 6380 fluorescence intensity (a.u.).

Source of the values: PMC7819943, “Rice protein-binding microarrays: a tool to detect cis-acting elements near promoter regions in rice”.
